# Results taken from PubChem BioAssay (EPA / NIEHS).
# The source holds several records for some structures; these can differ, active in one and inactive in another. Calls of active or inactive are those of the source. Rule for the calls: active = hit-call score of the fitted dose curve at least 0.9, where 1 is the maximum; inactive = score below 0.9.
# Assay: BSK_3C_Vis: BioMAP Diversity Plus: 3C Assay for Morphology Visualization (AID 2283025);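 note: fitted both ways so gain or loss versus DMSO counts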
# Details: primary human endothelial cells (HUVEC)
# Experimental: BSK_3C is a cell-based, multiplexed-readout assay that uses umbilical vein endothelium, a human vascular primary cell, with measurements taken at 24 hours after chemical dosing in a 96-well plate.BSK_3C_Vis is an assay component measured in the BSK_3C assay. It measures NA related to cell morphology using light microscopy technology.Data from the assay component BSK_3C_Vis was analyzed into 1 assay endpoint. This assay endpoint, BSK_3C_Vis, was analyzed with bidirectional fitting relative to DMSO as the negative control and baseline of activity. Using a type of morphology reporter, gain or loss-of-signal activity can be used to understand changes in the background control. Furthermore, this assay endpoint can be referred to as a secondary readout, because this assay has produced multiple assay endpoints where this one serves a background control function. To generalize the intended target to other relatable targets, this assay endpoint is annotated to the cell morphology intended target family, where the subfamily is cell conformation.
# The levels of cell surface (or secreted, indicated by the prefix "s") biomarker endpoints were measured by ELISA. Overt cytotoxicity to cells in confluent adherent cultures (all systems other than the BT system) was assessed by measuring total protein levels using sulforhodamine B (SRB) staining in parallel cultures at the time of biomarker measurements, indicated as SRB endpoints. For proliferation assays for adherent cell types, individual cell types are cultured at sub-confluence and relative cell numbers quantified by SRB staining at time points optimized for each system (48 h: 3C and CASM3C systems; 72 h: BT and HDF3CGF systems; 96 h: SAg system). SRB was performed by staining cells with 0.1% SRB after fixation with 10% TCA and reading wells at 560 nm.Viability and proliferation of PBMC (T cells) was quantified by Alamar Blue reduction for the SAg and BT systems. For PBMC viability (referred to as PBMC Cytotoxicity within the assay endpoint names), cells were plated (75,000/well in a 96-well plate) and then chemical samples added for 1 h before addition of activators, SEB and TSST-1 (20 ng/mL final concentration each). Cells were incubated for 90 h. Then, Alamar Blue (20 uL/well) (Invitrogen, Cat DAL1100) was added for 6 h, and the plates were read with a fluorescence microplate reader at 546/580 nm (excitation/emission). For PBMC proliferation, cells were plated and activated as above but incubated for only 16 h prior to addition of Alamar Blue. Plates were read after 6 h.
SMILES,outcome,AC50
O=C(N[C@H]1CN2CCC1CC2)c1cc2ccoc2cn1,inactive,–
CCCCCCCCCC[N+](C)(C)CCCCCCCCCC,–,4.15 µM (active)
O=NN(c1ccccc1)c1ccccc1,inactive,–
CC(c1ccc(O)cc1)(c1ccc(O)cc1)c1ccc(O)cc1,–,39 µM (active)
O=S(=O)(O)C(F)(F)C(F)(F)C(F)(F)C(F)(F)C(F)(F)C(F)(F)F,inactive,–
O=C(O)C(F)(F)C(F)(F)C(F)(F)C(F)(F)C(F)(F)C(F)(F)C(F)(F)C(F)(F)C(F)(F)F,inactive,–
C[C@]12CCC(=O)C=C1CC[C@@H]1[C@@H]2CC[C@@]2(C)[C@H]1CC[C@]2(C)O,inactive,–
Oc1c(Cl)c(Cl)c(Cl)c(Cl)c1Cl,inactive,14.1 µM (active)
CCC(C)(c1ccc(O)cc1)c1ccc(O)cc1,–,39 µM (active)
Cc1ccccc1O,inactive,–
CCCCCCCCCc1ccc(O)cc1,–,38.7 µM (active)
CC1=C2C[C@H]3[C@@H](CC=C4C[C@@H](O)CC[C@@]43C)[C@@H]2CC[C@]12O[C@@H]1C[C@H](C)CN[C@H]1[C@H]2C,–,4.9 µM (active)
Oc1ccc(C(c2ccc(O)cc2)(C(F)(F)F)C(F)(F)F)cc1,–,18.7 µM (active)
Cc1cc2c3c(c1)C(c1ccccc1)=N[C@@H](NC(=O)c1ccncc1)C(=O)N3CC2,inactive,–
O=C(O)C(F)(F)C(F)(F)C(F)(F)C(F)(F)C(F)(F)C(F)(F)C(F)(F)C(F)(F)F,inactive,–
COS(=O)(=O)OC,inactive,–
Cc1ccccc1[N+](=O)[O-],inactive,–
CC(C)(O)C(=O)Nc1ccc([N+](=O)[O-])c(C(F)(F)F)c1,inactive,–
CCOP(=S)(OCC)SCSC(C)(C)C,inactive,–
Clc1ccc(Cl)cc1,inactive,–

SMILES,outcome,AC50
Cc1ccccc1CO[C@@H]1C[C@@]2(C(C)C)CC[C@]1(C)O2,inactive,–
ClC(Cl)=C(c1ccc(Cl)cc1)c1ccc(Cl)cc1,–,37.3 µM (active)
O=C(O)C(F)(F)C(F)(F)C(F)(F)C(F)(F)C(F)(F)F,inactive,–
Cc1cccc([N+](=O)[O-])c1,inactive,–
COc1ccc(O)c(C(C)(C)C)c1,inactive,–
CCC(=O)O[C@H]1CC[C@H]2[C@@H]3CCC4=CC(=O)CC[C@]4(C)[C@H]3CC[C@]12C,–,20.7 µM (active)
CCNc1nc(NC(C)C)nc(SC)n1,inactive,–
Oc1ccc(Cl)cc1Cl,inactive,–
Cc1cc(O)ccc1Cl,inactive,–
ClC1=C(Cl)[C@]2(Cl)[C@@H]3[C@H]4C[C@H]([C@@H]5O[C@H]45)[C@@H]3[C@@]1(Cl)C2(Cl)Cl,inactive,–
Clc1ccc(C(Cl)(Cl)Cl)cc1,inactive,–
C1CC2OC2CC1C1CO1 (stereo not given),inactive,–
Sc1ccccc1,inactive,–
CN(C)CCO,inactive,–
NS(=O)(=O)C(F)(F)C(F)(F)C(F)(F)C(F)(F)C(F)(F)C(F)(F)C(F)(F)C(F)(F)F,–,37.5 µM (active)
N#Cc1ccc(N(CC(N)=O)CC(F)(F)F)cc1C(F)(F)F,inactive,–
ClC1=C(Cl)[C@]2(Cl)[C@@H]3[C@@H](Cl)[C@H]4O[C@H]4[C@@H]3C1(Cl)C2(Cl)Cl,inactive,–
CCOC(=O)C(O)(c1ccc(Cl)cc1)c1ccc(Cl)cc1,–,37.3 µM (active)
C=CC(=O)NCNC(=O)C=C,inactive,–
